# Inconclusive results are not listed. Unmarked numbers belong to inactive results. The source made the active and inactive calls. The call rests on the fitted dose curve; in most records, active means well fitted curve in the direction sought with a large enough effect; inconclusive means small, poorly fitted or top-dose-only effect, or another doubt; inactive means no such curve, though single readings can be large; an effect the other way counts as inactive or inconclusive.
# Assay: qHTS of pediatric cancer cell lines to identify multiple opportunities for drug repurposing: Confirmatory screen for NB1643 cells (AID 1347109); further: nearly all actives have a fitted effect of over 45% in size;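 on activity change, negative = cytotoxic: plate controls were DMSO for no effect and bortezomib for full effect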
# Conditions: NB1643 neuroblastoma cell viability; series mostly up to 45.9 µM; activity change, negative = cytotoxic: at the top concentration
# Method in brief: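 Cells (500-1,000/well) in growth media were settled 5 h at 37 degrees C, then given compounds for 48 h. Viability was read as CellTiter-Glo luminescence. Primary runs used MIPE at 11 points (0.78 nM-46 µM) and NPC at 8 points (0.59 nM-46 µM); follow-ups used 11 points.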
# Potency means the concentration at half of the fitted maximal effect.
SMILES,"activity change, negative = cytotoxic [%]",Potency
CCCC(=O)O[C@]1(C(=O)CCl)[C@@H](C)C[C@H]2[C@@H]3CCC4=CC(=O)C=C[C@]4(C)[C@@]3(F)C(=O)C[C@@]21C,-25,
CCCC(=O)O[C@]1(C(=O)COC(=O)CC)CC[C@H]2[C@@H]3CCC4=CC(=O)CC[C@]4(C)[C@H]3[C@@H](O)C[C@@]21C,7.1,
CCC1=C[C@@H]2CN(C1)Cc1c([nH]c3ccccc13)[C@@](C(=O)OC)(c1cc3c(cc1OC)N(C)[C@H]1[C@@](O)(C(=O)OC)[C@H](OC(C)=O)[C@]4(CC)C=CCN5CC[C@]31[C@@H]54)C2,,104 nM (active)

# Assay: qHTS of pediatric cancer cell lines to identify multiple opportunities for drug repurposing: Confirmatory screen for A673 cells (AID 1347110);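 further: cells exposed to compound for 48 h before the viability read; nearly all actives have a fitted effect of over 65% in size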;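 on activity change, negative = cytotoxicity: plate controls were DMSO neutral control for no effect and bortezomib positive control for full effect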
# Conditions: A673 Ewing sarcoma cell viability; series mostly up to 45.9 µM; activity change, negative = cytotoxicity: at the top concentration
# Method in brief: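 Cells plated at 500-1,000/well were treated five hours later with multi-point dilutions up to 46 µM final. After two days, CellTiter-Glo was added and luminescence read.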
SMILES,"activity change, negative = cytotoxicity",Potency
CCCC(=O)O[C@]1(C(=O)CCl)[C@@H](C)C[C@H]2[C@@H]3CCC4=CC(=O)C=C[C@]4(C)[C@@]3(F)C(=O)C[C@@]21C,-14.7%,
CCCC(=O)O[C@]1(C(=O)COC(=O)CC)CC[C@H]2[C@@H]3CCC4=CC(=O)CC[C@]4(C)[C@H]3[C@@H](O)C[C@@]21C,-17.7% [at 29.5 µM],
CCC1=C[C@@H]2CN(C1)Cc1c([nH]c3ccccc13)[C@@](C(=O)OC)(c1cc3c(cc1OC)N(C)[C@H]1[C@@](O)(C(=O)OC)[C@H](OC(C)=O)[C@]4(CC)C=CCN5CC[C@]31[C@@H]54)C2,,11.7 nM (active)
